We go through 30 sequences from PMC9838217, “Structure of SALL4 zinc finger domain reveals link between AT-rich DNA binding and Okihiro syndrome”.

Where a chain is given by its changes, count along the chain named.

Holding throughout (assay): HT-SELEX; high values mean tight binding
What all share (details): protein: recombinant; vector His6-GST; dsDNA, one strand shown

In one experiment the target is T1, SALL4 ZFC4 WT (HT-SELEX) (Mus musculus, UniProt Q8BX22 870-940).
T1 sequence: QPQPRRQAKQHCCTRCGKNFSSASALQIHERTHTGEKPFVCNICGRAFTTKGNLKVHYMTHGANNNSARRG
A digest of the protocol: (§1)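 DNA from a random library (1.5 µg in the first cycle, 200 ng afterwards) was incubated with purified recombinant mouse SALL4 zinc finger cluster 4, residues 870–940 (1 µg), for 10 min at room temperature in 100 µl buffer: 10 mM Tris–HCl pH 7.5, 50 mM NaCl, poly(dI-dC), DTT. Bound complexes were pulled down on Ni2+ beads, washed and PCR-amplified, and the selection was repeated for up to 6 cycles in triplicate. MiSeq reads were scanned for 6-mers, and binding signal is each canonical k-mer's read fraction as fold change over the initial random library.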

The target of experiment [1] is T2, SALL4 ZFC4 R900W (HT-SELEX) (Mus musculus, UniProt Q8BX22 870-940, R900W).
T2 sequence: T1 sequence with R31W
In a few lines:
as §1

For experiment [2], the target named is T3, SALL4 ZFC4 G921D (HT-SELEX) (Mus musculus, UniProt Q8BX22 870-940, G921D).
T3 sequence: T1 sequence with G52D
A digest of the protocol: as §1

As for AGAATC, the binding signal amounted to 1.3 ± 0.1 fold-change vs cycle 0 with SALL4 ZFC4 WT (HT-SELEX), 1.47 ± 0.0816 fold-change vs cycle 0 in experiment [1] and 1.41 ± 0.128 fold-change vs cycle 0 in experiment [2].

Take AGGGAA: the binding signal amounted to 0.891 ± 0.0417 fold-change vs cycle 0 with SALL4 ZFC4 WT (HT-SELEX), 1.01 ± 0.045 fold-change vs cycle 0 in experiment [1] and 0.989 ± 0.0164 fold-change vs cycle 0 in experiment [2].

On to GGAACA, for which the binding signal in the experiment with SALL4 ZFC4 WT (HT-SELEX) is 0.762 ± 0.0355 fold-change vs cycle 0; in experiment [1] it was 0.882 ± 0.0371 fold-change vs cycle 0; in experiment [2] it was 0.956 ± 0.0475 fold-change vs cycle 0.

For CGCATA, the results for the binding signal (with SALL4 ZFC4 WT (HT-SELEX); in experiment [1]; in experiment [2]) were 0.489 ± 0.0286 fold-change vs cycle 0, 0.499 ± 0.00702 fold-change vs cycle 0 and 0.636 ± 0.061 fold-change vs cycle 0, respectively.

Consider CAGCAG, for which the binding signal amounted to 0.333 ± 0.0334 fold-change vs cycle 0 with SALL4 ZFC4 WT (HT-SELEX), 0.387 ± 0.024 fold-change vs cycle 0 in experiment [1] and 0.523 ± 0.0543 fold-change vs cycle 0 in experiment [2].

For GTTCTA, the figures for the binding signal (with SALL4 ZFC4 WT (HT-SELEX); in experiment [1]; in experiment [2]) were 1.28 ± 0.0473 fold-change vs cycle 0, 1.39 ± 0.0453 fold-change vs cycle 0 and 1.33 ± 0.108 fold-change vs cycle 0, respectively.

Take TCTCCA: the binding signal with SALL4 ZFC4 WT (HT-SELEX) came out at 0.872 ± 0.044 fold-change vs cycle 0; in experiment [1] it was 0.992 ± 0.0225 fold-change vs cycle 0; in experiment [2], 0.99 ± 0.0254 fold-change vs cycle 0.

Turning to ATCAGA, the values for the binding signal (with SALL4 ZFC4 WT (HT-SELEX); in experiment [1]; in experiment [2]) were 1.37 ± 0.0717 fold-change vs cycle 0, 1.43 ± 0.0639 fold-change vs cycle 0 and 1.38 ± 0.109 fold-change vs cycle 0, respectively.

Regarding GGAGTA, the binding signal with SALL4 ZFC4 WT (HT-SELEX) worked out at 0.898 ± 0.0231 fold-change vs cycle 0; in experiment [1], 0.991 ± 0.0565 fold-change vs cycle 0; in experiment [2], 1.01 ± 0.0114 fold-change vs cycle 0.

As for AAGGAC, the binding signal with SALL4 ZFC4 WT (HT-SELEX) was 0.805 ± 0.0174 fold-change vs cycle 0; in experiment [1], 0.941 ± 0.0375 fold-change vs cycle 0; in experiment [2], 0.9757 ± 0.00429 fold-change vs cycle 0.

On to AGGCTC, for which the values for the binding signal (with SALL4 ZFC4 WT (HT-SELEX); in experiment [1]; in experiment [2]) were 0.313 ± 0.0334 fold-change vs cycle 0, 0.399 ± 0.014 fold-change vs cycle 0 and 0.546 ± 0.0493 fold-change vs cycle 0, respectively.

As to TAGTGA, the binding signal with SALL4 ZFC4 WT (HT-SELEX) stood at 1.4 ± 0.0384 fold-change vs cycle 0; in experiment [1] it was 1.53 ± 0.027 fold-change vs cycle 0; in experiment [2], 1.43 ± 0.107 fold-change vs cycle 0.

Regarding CGAATA, the binding signal with SALL4 ZFC4 WT (HT-SELEX) was 1.1 ± 0.0554 fold-change vs cycle 0; in experiment [1], 1.13 ± 0.0519 fold-change vs cycle 0; in experiment [2] it was 1.14 ± 0.0398 fold-change vs cycle 0.

For the sequence GCTGTA, the binding signal in the experiment with SALL4 ZFC4 WT (HT-SELEX) is 0.574 ± 0.0425 fold-change vs cycle 0; in experiment [1], 0.653 ± 0.0229 fold-change vs cycle 0; in experiment [2] it was 0.75 ± 0.0402 fold-change vs cycle 0.

As to GAAAAA, the binding signal was found to be 1.86 ± 0.136 fold-change vs cycle 0 with SALL4 ZFC4 WT (HT-SELEX), 1.6 ± 0.0749 fold-change vs cycle 0 in experiment [1] and 1.47 ± 0.105 fold-change vs cycle 0 in experiment [2].

Turning to GTTTAA, the binding signal with SALL4 ZFC4 WT (HT-SELEX) is 1.69 ± 0.0773 fold-change vs cycle 0; in experiment [1], 1.79 ± 0.0911 fold-change vs cycle 0; in experiment [2], 1.63 ± 0.153 fold-change vs cycle 0.

With AGAGCA, the binding signal with SALL4 ZFC4 WT (HT-SELEX) stood at 0.756 ± 0.0413 fold-change vs cycle 0; in experiment [1] it was 0.893 ± 0.0729 fold-change vs cycle 0; in experiment [2], 0.98 ± 0.0193 fold-change vs cycle 0.

Consider GACTCC, for which the binding signal was 0.5 ± 0.00838 fold-change vs cycle 0 with SALL4 ZFC4 WT (HT-SELEX), 0.594 ± 0.00754 fold-change vs cycle 0 in experiment [1] and 0.705 ± 0.0401 fold-change vs cycle 0 in experiment [2].

In the case of GAGATC, the binding signal in the experiment with SALL4 ZFC4 WT (HT-SELEX) stood at 0.836 ± 0.059 fold-change vs cycle 0; in experiment [1], 0.953 ± 0.0609 fold-change vs cycle 0; in experiment [2], 1.06 ± 0.0528 fold-change vs cycle 0.

As for CAACTA, the binding signal was found to be 1.19 ± 0.0469 fold-change vs cycle 0 in the experiment with SALL4 ZFC4 WT (HT-SELEX), 1.31 ± 0.0705 fold-change vs cycle 0 in experiment [1] and 1.29 ± 0.0584 fold-change vs cycle 0 in experiment [2].

For the sequence CGTAAG, the binding signal amounted to 0.774 ± 0.0532 fold-change vs cycle 0 with SALL4 ZFC4 WT (HT-SELEX), 0.862 ± 0.0372 fold-change vs cycle 0 in experiment [1] and 0.905 ± 0.0422 fold-change vs cycle 0 in experiment [2].

As for ACCTGA, the binding signal in the experiment with SALL4 ZFC4 WT (HT-SELEX) was determined as 0.842 ± 0.0331 fold-change vs cycle 0; in experiment [1] it was 1 ± 0.047 fold-change vs cycle 0; in experiment [2], 1.02 ± 0.0552 fold-change vs cycle 0.

In the case of GAAATC, the values for the binding signal (with SALL4 ZFC4 WT (HT-SELEX); in experiment [1]; in experiment [2]) were 1.25 ± 0.0302 fold-change vs cycle 0, 1.28 ± 0.0173 fold-change vs cycle 0 and 1.27 ± 0.0773 fold-change vs cycle 0, respectively.

On to TACCCA, for which the binding signal was 0.781 ± 0.0395 fold-change vs cycle 0 with SALL4 ZFC4 WT (HT-SELEX), 0.882 ± 0.0184 fold-change vs cycle 0 in experiment [1] and 0.886 ± 0.035 fold-change vs cycle 0 in experiment [2].

Regarding CTACAC, the binding signal in the experiment with SALL4 ZFC4 WT (HT-SELEX) was found to be 0.733 ± 0.0291 fold-change vs cycle 0; in experiment [1], 0.845 ± 0.0188 fold-change vs cycle 0; in experiment [2] it was 0.893 ± 0.0116 fold-change vs cycle 0.

Turning to AAATAA, the binding signal was found to be 3.25 ± 0.208 fold-change vs cycle 0 with SALL4 ZFC4 WT (HT-SELEX), 2.56 ± 0.166 fold-change vs cycle 0 in experiment [1] and 2.14 ± 0.25 fold-change vs cycle 0 in experiment [2].

As to AGCCTC, the values for the binding signal (with SALL4 ZFC4 WT (HT-SELEX); in experiment [1]; in experiment [2]) were 0.316 ± 0.0162 fold-change vs cycle 0, 0.401 ± 0.0165 fold-change vs cycle 0 and 0.536 ± 0.0409 fold-change vs cycle 0, respectively.

AGGGTA: the figures for the binding signal (in the experiment with SALL4 ZFC4 WT (HT-SELEX); in experiment [1]; in experiment [2]) were 0.87 ± 0.0133 fold-change vs cycle 0, 1 ± 0.0465 fold-change vs cycle 0 and 0.989 ± 0.0135 fold-change vs cycle 0, respectively.

With ATCAGG, the binding signal was determined as 0.876 ± 0.0408 fold-change vs cycle 0 with SALL4 ZFC4 WT (HT-SELEX), 0.991 ± 0.0415 fold-change vs cycle 0 in experiment [1] and 1 ± 0.0437 fold-change vs cycle 0 in experiment [2].

Consider CGGTTA, for which the binding signal in the experiment with SALL4 ZFC4 WT (HT-SELEX) came out at 0.677 ± 0.0447 fold-change vs cycle 0; in experiment [1], 0.748 ± 0.0385 fold-change vs cycle 0; in experiment [2] it was 0.801 ± 0.0326 fold-change vs cycle 0.
